Reference: PubChem BioAssay AID777 (Sanford-Burnham Center for Chemical Genomics, 2007)
Screen size: about 96,000 compounds; about 19,000 (20%) were called active. Not all results are given here. Unmarked numbers belong to inactive results.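 The calls were made as follows: active = blocking of liver enzyme CYP2C9 beyond about 50% at 5 µM (limit read from the data); inactive = the rest.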

Biological target: Cytochrome P450 2C9 (Homo sapiens) (UniProt P11712)
Assay: blockers of cytochrome P450 2C9 activity – biochemical, luminescence, ADME assay, primary screen (AID 777)
Conditions: CYP2C9 Supersomes, luciferin-H conversion, at 5 µM, hits give high values

Chain of Cytochrome P450 2C9 (Homo sapiens) (P11712 whole entry, looked up): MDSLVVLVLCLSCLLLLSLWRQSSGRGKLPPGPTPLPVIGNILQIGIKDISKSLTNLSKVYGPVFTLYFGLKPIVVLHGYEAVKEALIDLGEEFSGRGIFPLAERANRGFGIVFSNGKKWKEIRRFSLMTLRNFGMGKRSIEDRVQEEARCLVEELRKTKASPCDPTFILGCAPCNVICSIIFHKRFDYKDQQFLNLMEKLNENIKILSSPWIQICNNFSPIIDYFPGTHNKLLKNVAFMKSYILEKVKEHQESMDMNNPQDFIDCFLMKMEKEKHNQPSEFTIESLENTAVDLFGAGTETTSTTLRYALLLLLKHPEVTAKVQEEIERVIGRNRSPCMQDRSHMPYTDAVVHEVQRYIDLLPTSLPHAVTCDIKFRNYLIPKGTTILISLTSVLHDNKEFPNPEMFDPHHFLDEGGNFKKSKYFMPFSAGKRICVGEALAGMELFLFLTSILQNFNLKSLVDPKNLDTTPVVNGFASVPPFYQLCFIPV

SMILES | inhibition
O=C(NC1CCCCC1)C1c2ccccc2C(=O)N1Cc1ccco1 (stereo not drawn) | 6.7%
COc1ccc(CCn2nnnc2C(c2ccccc2)N2CCN(C)CC2)cc1OC (stereo not drawn) | -6%
CCCOC(=O)c1[nH]c2c(c1C)C(=O)CC(c1cc(OC)c(OC)c(OC)c1)C2 (stereo not drawn) | 66.2% (active)
O=C(O)C1CC=CCC1C(=O)Nc1ccccc1C(=O)N1CCN(c2ccccc2)CC1 (stereo not drawn) | 6%
CCOC(=O)N1CCN(S(=O)(=O)c2cc(Br)cc3c2N(C(=O)C2CC2)CC3)CC1 | 50.2% (active)
C=CCNc1ncnc2ccc(Br)cc12 | -10.3%
O=C(OCC#CCSc1nnc(-c2ccncc2)o1)c1sc2ccccc2c1Cl | 30.1%
COc1ccc(S(=O)(=O)NCc2ccc(C(=O)N(C)Cc3ccco3)cc2)cc1 | 63.2% (active)
O=C(Nc1ccccc1Cl)O/N=C(/c1ccccc1)c1ccccn1 | 22.2%
FC(F)(F)c1cc(-c2cccs2)nc(NCc2ccco2)n1 | 60.7% (active)
CCOc1c2ccc(C(=O)NCc3ccc(OC(F)(F)F)cc3)cc2nn1C | 19%
COc1cccc(N(CC(=O)NC2CCCC2)C(=O)Cn2nnc(-c3ccc(C)cc3)n2)c1 | 59.1% (active)
Cc1nc(NC(=O)c2cccc(Cl)c2)sc1-c1csc(Nc2cccc(Cl)c2)n1 | -17.4%
CCN1C(=O)c2cccc3c(N)ccc1c23 | 7.7%
Cc1cc(=O)n2nc(N3CCCC3C(=O)NCCCN3CC(C)CC(C)C3)sc2n1 (stereo not drawn) | 1.8%
CCSc1ncnc2c(C#N)c3n(c12)CCCCC3 | 17.9%
Cc1cccc(NC(=S)N2CCC(c3nc4ccccc4s3)CC2)c1 | -16.4%
COc1cc2[nH]c(=O)n(CCC(=O)NC3CCN(Cc4ccccc4)CC3)c(=O)c2cc1OC | -15.4%
CC(=O)c1c(C)[nH]c(C(=O)NCc2ccc(C)cc2)c1C | 49.2%
CN(C)c1nc2n(c(=O)n1)CCO2 | 2.6%
COc1ccc(NC(=O)CSc2nc(N)c(-c3ccccc3)c(=O)[nH]2)cc1 | 3.1%
COCCNC(=O)c1snc2ccc(Cl)cc12 | -11.2%
COc1cc(C(=O)Nc2nccs2)cc(OC)c1OC | 42%
CCS(=O)(=O)c1ccc2oc(SCC(=O)N3c4ccccc4CC3C)nc2c1 (stereo not drawn) | 46.1%
CCSc1nnc(NC(=O)c2ccc(C)cc2)s1 | 38%

SMILES | inhibition
Cc1ccc(S(=O)(=O)NCC(=O)OCC(=O)N2CCc3ccccc32)cc1 | -28.2%
CCOc1ccc(NC(=O)N(CCC(C)C)C(C)c2ccco2)cc1 (stereo not drawn) | 43.6%
O=C1c2oc3ccccc3c(=O)c2C(c2cccc(O)c2)N1c1ccccn1 (stereo not drawn) | 4.2%
CCOC(=O)c1sc(NC(=O)CSc2nc(C)cc(C(F)(F)F)n2)c(C#N)c1C | 24.8%
CC(=O)C1C(c2cccc(Oc3ccccc3)c2)NC(=O)NC1(O)C(F)(F)F (stereo not drawn) | 0.7%
CS(=O)(=O)NCc1ccc(C(=O)NCc2ccccc2)cc1 | -6.7%
O=c1[nH]c2c(c(=O)n1Cc1ccccc1)CCC2 | -27.1%
O=C(Nc1nccs1)C1CCCN1S(=O)(=O)c1cccc2cccnc12 (stereo not drawn) | 53.9% (active)
COCCCn1c(SCc2cccc(OC)c2)nc2cc(OC)c(OC)cc2c1=N | 71.3% (active)
COc1ccccc1N1CC(O)=C(c2nc3ccccc3s2)C1=N | 26.8%
CC(=O)Cc1nsc(NC(=O)c2csc3c2CCCC3)n1 | 30%
O=C1CC(c2ccccc2)CC(O)=C1C=NCCN1CCOCC1 (stereo not drawn) | -8.2%
Cn1cc([N+](=O)[O-])c(C(=O)Nc2ccc3c(c2)OCCO3)n1 | 8.7%
CC(C)C1C2=C(CC(C)(C)CC2=O)ON1c1ccccc1 (stereo not drawn) | 28.7%
CN=C1SC(C(=O)O)CC(=O)N1C (stereo not drawn) | -6.4%
O=C(NCc1ccco1)C1(c2ccc(Cl)cc2)CCCC1 | 58.8% (active)
Cc1ccc2c(c1)N(C(=O)CCC(=O)N1CCc3ccccc3C1)CCO2 | 13.6%
CC(=O)Nc1ccc(NC(=O)CN2CCCC(C)C2)c(Cl)c1 (stereo not drawn) | 18.3%
CN(CC#CCC(c1ccccc1)c1ccccc1)C(C)(C)C | 25.6%
CCOC(=O)C1CCCN(C(=O)C2CCN(c3nnc(-n4cccc4)s3)CC2)C1 (stereo not drawn) | 25.6%
CC1Cc2ccccc2N1CC(=O)Nc1ccc2c(c1)OC(F)(F)O2 (stereo not drawn) | 71.6% (active)
COc1ccc(C(C#N)N2N=C(C)CC2(C)C)cc1 (stereo not drawn) | -2.1%
Cc1noc(C)c1C(=O)Nc1ccccn1 | 3.8%
COc1ccccc1-c1nnc(SCC(=O)N2CC(C)CC(C)C2)o1 (stereo not drawn) | -292%
COc1ccc(NC(=O)c2sccc2SCC#N)cc1 | 10.4%

SMILES | inhibition
CC(=O)Nc1nonc1-c1nc2ccccc2n1Cc1ccccn1 | 7.4%
Cc1ccccc1C(=O)NCCN=C1NS(=O)(=O)c2ccccc21 | 7.9%
O=C(CNC(=O)Cc1ccccc1)NCC(=O)OCC(=O)c1ccccc1Cl | -33.1%
O=C(Nc1cccnc1)c1noc2c1CCCCC2 | 33.5%
Cc1nnc(SCC(=O)Nn2cnnc2)s1 | 29.8%
CCc1nnc(NC(=O)CSc2nc3c(c(=O)n2-c2ccccc2OC)SCC3)s1 | 7.3%
CCOc1ccccc1C1C(C(=O)OC)=CN(C)C=C1C(=O)OC | 39.1%
CCOCCc1c(O)nc(SCC(=O)NCc2ccco2)[nH]c1=O | -8.3%
CCN(CC)C(=O)CC1(c2ccccc2OC)CCOC(C(C)C)C1 (stereo not drawn) | 17%
CC(=O)Nc1cccc(NC(=O)c2c(-c3ccccc3)noc2C)c1 | 74.3% (active)
CS(=O)(=O)N(CC(=O)NCc1ccco1)c1ccc2c(c1)OCO2 | 2.2%
C=C(C)Cn1c(N2CCCC2)nc2c1c(=O)[nH]c(=O)n2C | -5%
Cc1cccc(-n2nc3c(c2NC(=O)c2ccc(Br)o2)CSC3)c1C | 72.3% (active)
COc1ccc(NC(=O)c2c(C)oc3c2CCCC3)cc1 | 15.4%
COc1ccc(N(CC(=O)NC2CCCCC2)S(=O)(=O)c2c(C)[nH]c(=O)[nH]c2=O)cc1 | 33.9%
CCNC(=O)c1sccc1-n1cccc1 | 16.1%
O=C(NCCc1ccc2c(c1)OCCO2)c1cc2ccccc2o1 | 35.2%
Cn1c2c(c(=O)n(C)c1=O)C(c1cccc([N+](=O)[O-])c1)Nc1ccccc1O2 (stereo not drawn) | 50.4% (active)
O=C(COC(=O)c1n[nH]c2ccccc12)NCc1ccccc1 | 41.3%
COc1ccc(/C=C2\CCCC3C2=NN(C(=O)c2scnc2C)C3c2ccc(OC)cc2)cc1 (stereo not drawn) | 83.4% (active)
Clc1ccc(C=NC23CN4CN(CN(C4)C2)C3)cc1 | 1.1%
CCCCOc1ccc(C(=O)NCc2ccco2)cc1 | 15.5%
Cc1ccc(Oc2nc3ccccc3n3c(C)nnc23)cc1 | 13.5%
